FMDV inh: High Throughput Screening for Foot and Mouth Disease Virus Antivirals. FMDV antiviral cell-based qHTS. Potency, µM (doses to about 57.9 µM), for inactives: at the highest dose activity change, negative = inhibition, hits mostly inhibitors. hit rate 1.2% among 410,000. AID 1159524, 2015; calls by dose curve; tested in HEK293T cells; further: read-out not given here; potency means the concentration at half of the fitted maximal effect; nearly all actives have a fitted effect of over 45% in size
Marburg entry inh: qHTS for inhibitors of binding or entry into cells for Marburg Virus | Marburg virus pseudotyped entry inhibition, cell reporter | Potency, µM (series often up to 37.8 µM), for the others: at the top dose activity change, negative = inhibition, most hits filed as inhibitors | hit rate 1.8% among 300,000; calls by dose curve; tested in HEK293 cells; further: potency means the concentration at half of the fitted maximal effect
HCV inh: qHTS Assay for Inhibitors of Hepatitis C Virus (HCV) | AID 651820, 2012 | Huh7.5.1 HCVcc-Cre infection, luciferase reporter, 44 h | hit rate 3.4% among 340,000 | Potency, µM (highest dose often 41.8 µM), for the others: at the highest dose activity change, negative = inhibition, hits mostly inhibitors; active means well fitted inhibition curve with a large enough effect; inconclusive means small, poorly fitted or top-dose-only effect, or another doubt; inactive means no such curve, though single readings can be large or run the other way; further: potency means the concentration at half of the fitted maximal effect
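Antiviral activity was scored by luciferase reporter output from cells infected with HCVcc-Cre (~0.5 moi) in presence of compound, 44 h infection period, cells seeded 1,000/well 4 h prior.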
HCMV antiviral: qHTS Assay for inhibitors of the human cytomegalovirus (HCMV); activity change, negative = inhibition, % at 57.5 µM; HFF cells, HCMV-luciferase reporter, 72 h; active compounds read low; hit rate 4.5% among 410,000; in the data active means activity change below about -60%; inconclusive means no clear call, values can overlap the other calls; inactive means above about -39%
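Steps: HFFs plated, 16 h 37C; compounds added; HCMV-luciferase added to MOI 1 PFU/cell; 72 h 37C; OneGlo reagent, 5 min room temperature; luminescence read, normalized to controls.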
LASV entry inh: qHTS for Inhibitors of binding or entry into cells for Lassa Virus. AID 540256, 2011. Potency, µM (doses to about 37.9 µM), for the others: top-dose activity change, negative = inhibition, hits mostly inhibitors. Lassa virus pseudotype entry inhibition, cell reporter. hit rate 1.2% among 300,000; calls by dose curve; tested in HEK293 cells; further: potency means the concentration at half of the fitted maximal effect; nearly all actives have a fitted effect of over 50% in size
* hit, by the source's call; ? = inconclusive; · = no result given; ! = not confirmed by another sample; [ ] = dose if it differs, or a comment. In the library only some 7.9% were active in any assay of this set; here they are far more common. On the % scale 0 is the no-effect control and ±100 the full control effect.

SMILES	FMDV inh	Marburg entry inh	HCV inh	HCMV antiviral	LASV entry inh
CC(C)CC(NC(=O)NC(CCC(=O)O)C(=O)O)C(=O)O (stereo not given)	-7%	·	·	·	·
C[C@@H]1O[C@@H](O[C@@H]2C=C3CC[C@@H]4C(CC[C@]5(C)[C@@H](c6ccc(=O)oc6)CC[C@]45O)[C@@]3(C)CC2)[C@H](O)[C@H](O)[C@H]1O (stereo not given in full)	?	·	0.56µM*	-97*	·
N=c1n(CCN2CCCCC2)c2ccccc2n1CC(O)COc1ccccc1 (stereo not given)	40µM*!	?	11µM*	20	?
CCCCNc1nc(Oc2ccc(OCCC)nn2)nc(N(C)C)n1	-20%	0%[46.1 µM]	·	10	-5%[46.1 µM]
O=C(Nc1nc2ccccc2s1)c1ccc(OCC2CCCO2)cc1 (stereo not given)	-73%	?	7.9µM*	-88*	10µM*
CN(CC(=O)Nc1ccc(Cl)cc1F)C1CCS(=O)(=O)C1 (stereo not given)	-22%	·	8%	-100*	·
C=CCNC(=S)NN=C1CCCCCCC1	12%	20%[46.1 µM]	4%	-113*	1%[46.1 µM]
Cc1ccccc1OCCCSc1nc2ccccc2[nH]1	?	?	?	-70*	?
Cc1c(C(=O)Nc2ccc(Nc3ccccc3)cc2)cccc1[N+](=O)[O-]	?	·	?	-4	·
COC(=O)N/N=C/c1ccc(-c2cc(Cl)ccc2Cl)o1	-10%	-24%	-24%	-6	7%
CC(C)C(=O)N1CCN(c2ccc(NC(=O)c3ccc([N+](=O)[O-])o3)cc2)CC1	-21%	21%[46.1 µM]	?	-98*	-17%
Cc1oc(-c2ccccc2NC(=O)c2ccccc2)nc1CNC(=O)C1CC(=O)OC12CCCCC2 (stereo not given)	15%	·	·	·	·
Cc1nc2sccn2c1CN1Cc2ccccc2OC(c2ccccc2F)C1 (stereo not given)	-20%	·	·	·	·
O=C(Nc1cc(F)ccc1F)c1ccc(-n2cncn2)c([N+](=O)[O-])c1	13%	29%[46.1 µM]	-25%	-5	16%
CC(=O)N1CCSc2ccc(S(=O)(=O)Nc3ccccc3C)cc21	-4%	12%[46.1 µM]	11µM*	-12	?
O=C(NCCc1c[nH]c2ccccc12)/C(=C/c1ccco1)NC(=O)c1ccco1	-21%	?	10%	8	10%
Cc1cc(NC(=O)Cn2nnc3sc4c(c3c2=O)CCC(C(C)(C)C)C4)no1 (stereo not given)	-14%	-16%	11µM*	?	-2%
CC(C)CC(=O)NC1CC(=O)N(c2ccc3c(c2)OCCO3)C1 (stereo not given)	-20%	·	·	4	22%[46.1 µM]
O=c1cc(-c2ccc(O)c(O)c2)oc2c1ccc1ccccc12	?	·	?	11	·
CC(C)CN1CCN(Cc2cnc(-c3ccc(Cl)cc3)nc2)CC1CCO (stereo not given)	11%	·	?	40	·
O=C(O)C(Cc1ccc2c(c1)oc1ccccc12)NCP(=O)(O)O (stereo not given)	6%	·	·	·	·
COC(=O)c1ccc(COc2ccc(-c3nn[nH]n3)cc2)cc1	13%	15%	7%	-107*	-19%
COc1ccccc1NC(=O)COc1ccc(/C=N/NC(=O)CSCc2ccc(Cl)cc2)cc1	18µM*	?	?	-18	5%
CCOc1ccc(CCNC(=O)c2nn(-c3ccc(OC)cc3)c(=O)c3c2c2ccccc2n3C)cc1OCC	-23%	6%[46.1 µM]	·	16	0%[46.1 µM]
COCCN(C)C(=O)c1cnn(-c2nccc(-c3cc(OC)ccc3OC)n2)c1C	22%	·	·	·	·
SMILES	FMDV inh	Marburg entry inh	HCV inh	HCMV antiviral	LASV entry inh
CCOc1ccc(CCNC(=O)CCCn2c(=O)c3cccn3c3cccnc32)cc1	-14%	·	·	3	0%[46.1 µM]
Cc1ccc2[nH]c(CSc3nnc(NC(=O)c4ccccc4C)s3)cc(=O)c2c1	?	·	·	-74*	2%[46.1 µM]
COc1ccc(NC(=O)c2cccc(N3C(=O)C4C5CCC(C5)C4C3=O)c2)cc1 (stereo not given)	?	-19%	-12%	-13	-15%
Cc1c(C(=O)N2CCCCC2)nnn1-c1nonc1N	-9%	1%	-15%	-62*	4%
CC1(c2nnc(-c3ccncc3)o2)CC(c2ccc(Cl)cc2)=NO1 (stereo not given)	?	·	11µM*	-27	·
Cc1ccccc1C1(CC(=O)N2CCCC2c2nccs2)CC(=O)N(C2CCCC2)C1=O (stereo not given)	49%	·	·	·	·
O=C(C1CCN(c2nc(-c3ccccc3)nc3c2CCC3)CC1)N1CCCC1	12%	·	11µM*	-7	·

Bioassay records from PubChem BioAssay.
